# Assay results as given in PubChem BioAssay (NCI).
# Compounds without any hit were thinned out: in the full panel of roughly 83,000, 20% have a hit.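 Results are percent growth after 48 hours of single-concentration exposure. 100 means growth as in untreated cells, lower positive values show inhibition; negative values down to -100 show cell death.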 Values without a mark were called inactive. Activity calls are given as the source filed them.
# Tested on: BT-549 breast
# Test: NCI-60 one-dose screen, 48 h (100 = growth as untreated, 0 = no growth, -100 = all killed)
# Settings: 10 µM unless noted
# Experimental: Growth inhibition of the BT-549 human tumor cell line is measured as a screen for anti-cancer activity. Cells are grown in 96 well plates and exposed to the test compound for 48 hours. Compounds are tested at a single concentration, which is 10^-5 M for most compounds. The reported endpoint is percent growth (GI% or GIPRCNT), where numbers from 0 - 100% represent growth inhibition, and numbers from -100% - 0 represent cell death. For example, a value of 40 represents 60% growth inhibition. A value of 0 means no net growth occurred over the course of the experiment. A value of -40 indicates 40% of cells at the beginning of the experiment died by the end of the experiment. A value of -100 means all cells are dead at the end of the experiment.
# NCI-60 Human Tumor Cell Lines Screen was performed using the standard one-dose NCI protocol, which is described in more detail at https://dtp.cancer.gov/discovery_development/nci-60/default.htm.
# Compounds with GIPRCNT values below 10 were considered active. Activity score was based on GIPRCNT using the following formula: […]
# Score is 0 for GIPRCNT values of 100 or above, 50 for GIPRCNT values of 0, and 100 for GIPRCNT values of -100.
row,Structure (SMILES),growth
1,CC(C)CCSc1nc(Nc2ccccc2)c(C#N)c(-c2ccccc2)n1,62.1%
2,C#CC#CC#CC#CC#CC#CC#CC#CC[C@H]1OC[C@H](COC(=O)O[C@@H](C(=O)O[C@H]2C[C@@]3(O)[C@@H](OC(=O)c4ccccc4)[C@@H]4[C@]5(OC(C)=O)CO[C@@H]5C[C@H](O)[C@@]4(C)C(=O)[C@H](OC(C)=O)C(=C2C)C3(C)C)[C@@H](NC(=O)c2ccccc2)c2ccccc2)O1,53.2%
3,COC(=O)c1c2c(c(C)[n+]([O-])c1C)C(=O)C=CC2=O,-90.3% (active)
4,Cc1cc2nc(-c3c(-c4ccc(F)cc4)nc4sccn34)[nH]c2cc1C,109%
5,N=C(N)c1ccc(-c2ccc(-c3ccc(F)cc3)s2)s1,80%
6,CCCCCCCC/C=C\CCCCCCCCOc1ccccc1CC(=O)NCC[N+]1(C)CCCCC1,47.9%
7,S=c1[nH]c2cc(Cl)ccc2o1,99.8%
8,O=C(CCl)Nc1ccc2c(Nc3cc(O)ccc3Cl)ncnc2c1,-78.5% (active)
9,COc1cc2cc(NCc3ccc(OC(F)F)cc3)nc(C)c2cc1OC,71.8%
10,CCN1C(=O)N(CC)C2C1NN=C1SCC(=O)N12 (stereo not given),102%
11,Cc1c2ccccc2nc2c1ccc1cccnc12,96.3%
12,N#Cc1c(N2CCOCC2)nc(=S)[nH]c1-c1ccccc1,57.7%
13,CC(C)=CC(=O)N[C@@H]1CC2CCC3C(CC[C@@]4(C)C3CC[C@@H]4C(C)N(C)C)[C@@]2(C)C[C@@H]1O (stereo not given in full),66.1%
14,O=C1/C(=C/c2ccc(C(F)(F)F)cc2)COc2ccc(O)c(O)c21,10.9%
15,CCN(CC)c1ccc(/C=N\NC(=O)c2cccc(Nc3ccnc(C(F)(F)F)c3)c2)c(O)c1,28.8%
16,Cc1nc2sc(C(=O)Nc3ccccc3)c(N)c2cc1C(=O)/C=C/c1ccccc1,-7.07% (active)
17,COc1ccc2nc(Cl)c(/C=C/C(=O)c3ccc(NC(=O)CSc4nnc(-c5ccc(Cl)c(Cl)c5)n4-c4ccccc4)cc3)cc2c1,80%
18,O=C(c1ccc(F)c(Cl)c1)N1c2ccccc2Sc2ccccc21,57.6%
19,O=C(O)c1cn(C2CC2)c2cc(N3CCN(C(=O)N/N=C/c4ccccc4)CC3)c(F)cc2c1=O,92.6%
20,Cc1ccccc1OCC(O)COc1ccccc1C,79.4%

row,Structure (SMILES),growth
1,C=C1C(=O)O[C@H]2[C@H]1CC/C(Cn1cc(-c3cc(C(F)(F)F)cc(C(F)(F)F)c3)nn1)=C\CC[C@@]1(C)O[C@@H]21,-78% (active)
2,O=C(CBr)CN1C(=O)c2ccccc2C1=O,111%
3,Cc1ccc(C)n1/C=C/n1c(C)ccc1C,91%
4,Clc1ccc(-c2nc(-c3c[nH]c4ncccc34)cs2)cc1,47.2% [100 µM]
5,COc1ccc(C(C)=O)cc1S(N)(=O)=O,95.6%
6,CCCCCn1sc(=O)n(Cc2ccc(CNC(=O)OCc3ccc4c(Cl)cc(Cl)c(O)c4n3)cc2)c1=O,71.1%
7,Cc1ccc(-c2nc(C#N)c(S(=O)(=O)NCCO)o2)cc1,64.7%
8,COC(=O)Cc1nc(C#N)c(N(C)C)o1,92.6%
9,O=C(CSc1nc2ccc([N+](=O)[O-])cc2[nH]1)Nc1cccc([N+](=O)[O-])c1,59%
10,COc1ccc(C2=NN(C(=O)c3cc(OC)c(OC)c(OC)c3)C(c3ccc(N(C)C)cc3)C2)cc1 (stereo not given),28.4%
11,Oc1c(CN2CCCC2)cc(COCc2ccccc2)c2cccnc12,27.2%
12,NS(=O)(=O)c1ccc(N/C=C/C(=O)c2cc3ccccc3oc2=O)cc1,95.5%
13,Cc1nc2sc(C(=O)Nc3ccc(Cl)cc3)c(N)c2cc1C(O)c1ccccc1 (stereo not given),59.2%
14,Nc1ccc([N+](=O)[O-])cc1N=C/C=C/c1ccccc1,55%
15,C=CCN=C(N)SCCCCCCSC(N)=NCC=C,84.9%
16,CC/C(Cc1ccccc1)=C(\c1ccc(OCCN2CCCCCC2)cc1)c1ccc(OC(=O)NCc2ccccc2)cc1,81.9%
17,Cc1cc(F)ccc1S(=O)(=O)Nc1cc(-c2c(O)ccc3ccccc23)c(O)c2ccccc12,30.1%
18,C=C(CO)[C@@H]1CC[C@]2(COC3CCCCO3)CC[C@]3(C)[C@H](CC[C@@H]4[C@@]5(C)C=C(C=O)C(=O)C(C)(C)[C@@H]5CC[C@]43C)[C@@H]12 (stereo not given in full),-88.6% (active)
19,CCCCc1oc2ccccc2c1C(=O)c1ccc(O)cc1,70.1%
20,CC1O[C@@H]2C[C@@](O)([C@H]1O)n1c3ccccc3c3c4c(c5c6ccccc6n2c5c31)C(=O)NC4=O (stereo not given in full),36.3%
